Hit rate of the full screen: of about 69,000 compounds, about 8,600 (12%) showed an effect of 50% or more. The full list was thinned out, with strong results kept by preference.
system: Plasmodium berghei; test: Screen against P. berghei liver stage (PbLuc), transformed with Luciferase, at 10uM; type: functional, HepG2; details: tested at 10 uM

Point of comparison: `CS(=O)(=O)N1CC[C@H]2O[C@H](C(=O)NCCc3ccccn3)CC[C@H]21`, INHIBITION 54.7%. Against it:
- COCCn1c(-c2cccc(OC)c2)cnc1NC(=O)NC(C)C — lower, 18.4%
- Nc1ncc(-c2ccc(C(F)(F)F)cc2)c(C2CCCNC2)n1 (stereo not given) — higher, 70.1%
- Nc1ncc(-c2ccc(F)cc2)c(C2CCCNC2)n1 (stereo not given) — lower, 28.3%
- Nc1ncc(-c2ccc(Cl)cc2)c(C2CCCNC2)n1 (stereo not given) — lower, 31.6%
- O=c1cc2c(nn1CN1CCN(c3ccccc3)CC1)CCCC2 — lower, 38.9%
- Cn1cc(C(=O)N2CCCC2c2noc(C3CC3)n2)c2ccccc21 (stereo not given) — lower, 19.2%
- O=C1CO[C@H]2CN(C3CCOCC3)C[C@H]2N1Cc1ccncc1 — lower, 22.2%
- O=C1CO[C@@H]2CN(C3CCOCC3)C[C@H]2N1Cc1ccncc1 — higher, 73.6%
- O=C1CO[C@H]2CN(C3CCOCC3)C[C@H]2N1Cc1ccc(F)cc1 — lower, 4.82%
- CCOC(=O)C(C)Nc1ccc(CCN2CCOCC2)cc1 (stereo not given) — lower, -30.1%
- CCC(Nc1ccc(CCN2CCCCC2)cc1)C(N)=O (stereo not given) — higher, 57.2%
- CCC(Nc1ccc(CCN2CCOCC2)cc1)C(N)=O (stereo not given) — lower, -28.8%
- Cc1nn(Cn2ccc(C(=O)N3CCCC3)n2)c(C)c1Cl — lower, 7.92%
- COc1cc(-c2nc(C3CC3)nn2-c2ccnc(C)c2)nc(OC)n1 — lower, -10.2%
- O=C(Nc1nnc(C(F)F)s1)NC(CCO)c1cccs1 (stereo not given) — lower, 13.8%
- CN(C)CCCN(C)C1CCN(c2cccc(-c3cscn3)c2)CC1 — lower, 52.2%
- CN(Cc1cnn(C)c1)C1CCN(c2cccc(-c3cscn3)c2)CC1 — lower, 45.6%
- CN(Cc1nccs1)C1CCN(c2cccc(-c3cscn3)c2)CC1 — higher, 63.6%
- Cc1cc(CN(C)C2CCN(c3cccc(-c4cscn4)c3)CC2)on1 — lower, 44.8%
- CN(Cc1ccon1)C1CCN(c2cccc(-c3cscn3)c2)CC1 — lower, 30.9%
- Cc1nnc(CN(C)C2CCN(c3cccc(-c4cscn4)c3)CC2)o1 — lower, 23.5%
- Cc1cc(C2CCCN(CCCS(C)(=O)=O)C2)n[nH]1 (stereo not given) — lower, 11.9%
- CN(C)c1ccc(C(=O)N2CCN(Cc3cscn3)CC2)cn1 — lower, -0.219%
- COc1ccc(NCc2c[nH]nc2-c2cccnc2)cc1 — higher, 56.8%
- CCOCc1cccc(NCc2c[nH]nc2-c2cccnc2)c1 — lower, 49.1%
- FCCOc1cccc(NCc2c[nH]nc2-c2cccnc2)c1 — lower, 34.6%
- CC(Cn1cccn1)NC(=O)NCc1cccnc1OC1CCCC1 (stereo not given) — lower, -21.7%
- CC(Cn1cccn1)NC(=O)NCc1ccnc(OC2CCCC2)c1 (stereo not given) — lower, 23.5%
- CC(Cn1cccn1)NC(=O)NCc1ccc(OC2CCCC2)nc1 (stereo not given) — lower, 54.4%
- CC(C)n1cnnc1CN1CCC2(CCCN(C3CCCCC3)C2=O)C1 (stereo not given) — lower, -64.1%
- CCN1CCCC1CNC(=O)c1cc(COc2ccccc2F)[nH]n1 (stereo not given) — lower, -11.2%
- COc1ccc2c(c1)CCCN(CC(=O)NCC1CCCO1)C2 (stereo not given) — lower, 39.6%
- Cc1c(C(=O)N2CCN(C)CC2)n(C)c2ccc(Cl)cc12 — lower, 20.9%
- Cc1c(C(=O)N2CCOCC2)n(C)c2ccc(Cl)cc12 — lower, -1.3%
- Cc1c(C(=O)N2CCC(N3CCCCC3)CC2)n(C)c2ccc(Cl)cc12 — higher, 69.3%
- NS(=O)(=O)CC1CCCN(C(=O)CCCC2CCCC2)C1 (stereo not given) — lower, 43.8%
- O=C(CCC1CCN(C2Cc3ccccc3C2)CC1)NCC1CCCO1 (stereo not given) — lower, 25.8%
- O=C1CCC2(CCN(Cc3nccs3)CC2)N1Cc1ccccc1 — lower, 11.4%
- COc1cc(F)ccc1-c1cc(N)ccn1 — lower, 49.6%
- COc1ccc(-c2ccnc(N)c2)c(OC)c1 — lower, -10.5%
- COc1ccc(-c2cc(N)ccn2)c(OC)c1OC — higher, 61.5%
- CCOc1ccc2oc(-c3cnn(C)c3C)c(O)c(=O)c2c1 — lower, 0.207%
- COC(=O)c1ccc(NC(=O)CCNCc2ccco2)cc1 — lower, 36.5%
- CN1CCN(Cc2ccc(-c3ccc(C(N)=O)cc3)nc2)CC1 — lower, 24.2%
- CN1CCN(Cc2ccc(-c3ccc4[nH]ccc4c3)nc2)CC1 — lower, 27.5%
- CN1CCN(Cc2ccc(-c3ccc(-c4ccn[nH]4)cc3)nc2)CC1 — higher, 54.9%
- CCCC(=O)N1CCCCC1c1nccc(C)n1 (stereo not given) — lower, 20.8%
- COc1ccc(CN(C)[C@@H]2CN(C(=O)c3cccn3C)C[C@H]2O)cc1 — lower, 32.8%
- CN1CCN(c2ncc3c(c2C(=O)O)CCN(C2CCOC2)C3)CC1 (stereo not given) — higher, 58.5%
- CCN(CC)c1ncc2c(c1C(=O)O)CCN(C1CCOC1)C2 (stereo not given) — lower, 15.7%
- CCN(C)c1ncc2c(c1C(=O)O)CCN(C1CCOC1)C2 (stereo not given) — lower, 33.4%
- CO[C@@H]1CCN(C(=O)c2ccsc2)[C@@H]2CN(CC3CC3)C[C@@H]21 — lower, -19.6%
- NC(=O)COc1ccc(CN2CC[C@@]3(O)CCCC[C@H]3C2)cc1Cl — lower, 16.8%
- NC(=O)COc1ccc(CN2CCC3(CC2)[C@H](O)C[C@@H]3O)cc1Cl — lower, 28.7%
- NC(=O)COc1ccc(CN2CCC(O)(CN3CCCCC3)C2)cc1Cl (stereo not given) — lower, 50.5%
- COc1ccccc1C1CCN(C(=O)CN2C(=O)OC(C)(C)C2=O)CC1 — lower, -140%
- Cc1c(C(C)NC2CCCC2)cnn1-c1ccc(F)cc1F (stereo not given) — lower, 31.9%
- CSc1ncc(CNC(C)c2cnn(-c3ccc(F)cc3F)c2C)cn1 (stereo not given) — lower, 50.3%
- Cc1c(C(C)NCC2CCCC2)cnn1-c1ccc(F)cc1F (stereo not given) — higher, 62.9%
- Cc1c(C(C)NC2CCOCC2)cnn1-c1ccc(F)cc1F (stereo not given) — lower, 22.3%
- CSc1ncc(CNC(C)c2cnn(-c3ccccc3)c2C)cn1 (stereo not given) — lower, 36.7%
- COc1ccc(-n2ncc(C(C)NCc3cnc(SC)nc3)c2C)cc1 (stereo not given) — lower, 7.6%
- O=C(NC[C@H]1OC[C@@H]2CCN(C3CCOCC3)C[C@@H]21)c1ccncc1 — lower, 36.2%
- COc1c(CNC2CCc3c(Cl)cccc32)c(C)nn1C (stereo not given) — lower, 36.3%
- CC(O)Cc1cn(CC2CCN(C3CCSCC3)CC2)nn1 (stereo not given) — higher, 57.8%
- CCCN1CCC(N2CCC(Cn3cc(CC(C)O)nn3)CC2)CC1 (stereo not given) — lower, 25.3%
- OCc1cn(CC2CCN(C3CCSC3)CC2)nn1 (stereo not given) — lower, -14.1%
- O=C(O)c1cc(-c2cccs2)nc2c(Br)cnn12 — lower, 15.9%
- Cn1cc(NC(=O)CNC(=O)N2CCN(c3ccccc3)CC2)cn1 — lower, 21.5%
- Cc1cnc(CN(C)C2CCN(CC(=O)Nc3nncs3)C2)o1 (stereo not given) — lower, 20.9%
- CCCC(=O)N1CCC2(CC1)CN(Cc1cccc(C)n1)C(=O)CO2 — lower, 25.3%
- CS(=O)(=O)N1CC[C@H]2O[C@H](C(=O)NCc3cccnc3)CC[C@H]21 — lower, 11.4%
- CS(=O)(=O)N1CC[C@H]2O[C@H](C(=O)NCCc3ccncc3)CC[C@H]21 — lower, -35.9%
- O=C(NCCc1ccccn1)[C@@H]1CC[C@@H]2[C@@H](CCN2Cc2ccoc2)O1 — higher, 59.9%
- O=C(NCc1cccs1)[C@H]1CC[C@@H]2[C@@H](CCN2Cc2ccoc2)O1 — lower, -5.31%
- O=C(Nc1cnccn1)[C@H]1CC[C@@H]2[C@@H](CCN2Cc2ccoc2)O1 — lower, 8.52%
- Cc1c(C(=O)N(C)c2ccccc2)cccc1N(C)S(C)(=O)=O — lower, 22.07%
- CN(Cc1ccc(F)cc1)[C@@H]1CN(S(C)(=O)=O)C[C@H]1O — lower, 14.12%
- CC(=O)N1CCN(C(=O)c2cnc(OC(C)C)c(Cl)c2)CC1 — lower, -2.32%
- CC(O)CN1CCN(C(=O)c2cnc(OC(C)C)c(Cl)c2)CC1 (stereo not given) — lower, 40.5%
- CCN1CCCN(C(=O)c2cnc(OC(C)C)c(Cl)c2)CC1 — higher, 60.1%
- CC(C)Oc1ncc(C(=O)N2CCC(N(C)C)CC2)cc1Cl — lower, 26.6%
- CC(=O)N1CCCN(C(=O)c2cnc(OC(C)C)c(Cl)c2)CC1 — lower, 51.1%
- CC(C)Oc1ncc(C(=O)N2CCC(CC(N)=O)CC2)cc1Cl — lower, 16.9%
- O=C(N[C@@H]1CN(Cc2cccs2)[C@@H]2CCCO[C@@H]21)c1cscn1 — lower, -17.1%
- O=C(NCCNc1ncccn1)N1CCCC1c1ccncc1 (stereo not given) — lower, 11.8%
- Cc1nc(CN(Cc2ccncc2)C2CCN(C)CC2)cs1 — lower, 8.46%
- CCn1ncc(-c2cc(C(F)(F)F)nc(N3CCC(N)CC3)n2)c1C — lower, -1.84%
- CCc1ccc(-c2cc(C(F)(F)F)nc(N3CCC(N)CC3)n2)cc1 — higher, 91.4%
- CCNC(=O)[C@@H]1C[C@H](N)CN1c1cc(C(F)(F)F)nc(N2CCCC2)n1 — lower, -122%
- Cc1c(-c2cc(C(F)(F)F)nc(N3CCC(N)CC3)n2)cnn1C — lower, 50.8%
- Cc1ccc(-c2cc(C(F)(F)F)nc(N3CCOCC3)n2)s1 — lower, 29.8%
- FC(F)(F)c1cc(-c2cccs2)nc(N2CCN3CCCC3C2)n1 (stereo not given) — lower, 25.3%
- CCc1nc(C2CCCN2Cc2cc(=O)n(C)c(=O)n2C)no1 (stereo not given) — lower, -27.9%
- CC(C)C(CCO)NC(=O)Nc1ccc(-c2csnn2)cc1 (stereo not given) — lower, -6.39%
- Cc1cccc(CN2C(=O)CCC23CCN(c2ccccn2)CC3)n1 — lower, -11%
- Cc1nn(-c2cc(Cl)cc(Cl)c2)c(C)c1CCC(=O)O — lower, 46.1%
- CC(c1ccccn1)N(C)Cc1ccc(-n2cncn2)cc1 (stereo not given) — lower, 28.5%
- Cc1ccccc1OCCCC(=O)NCC1CN(C)CCO1 (stereo not given) — lower, 22.265%
- Cc1cccc(C2(C(=O)NCC3CN(C)CCO3)CC2)c1 (stereo not given) — lower, 19.8%
- CN1CCOC(CNC(=O)CCCOc2ccccc2F)C1 (stereo not given) — lower, 52%
- CN1CCOC(CNC(=O)C2(c3ccccc3)CCC2)C1 (stereo not given) — higher, 57.4%
- CN1CCOC(CNC(=O)CCCOc2cccc(F)c2)C1 (stereo not given) — lower, -5.2%
- CN1CCOC(CNC(=O)C2(c3cccc(Cl)c3)CC2)C1 (stereo not given) — lower, 0.348%

— ChEMBL document CHEMBL4513216, “Probing the Open Global Health Chemical Diversity Library for Multistage-Active Starting Points for Next-Generation Antimalarials” (ACS Infect Dis, 2020)
